About 83,000 compounds went through this panel and 20% of them were active in at least one assay; those are over-represented in the sample as a whole.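 Negative percent growth values reflect cell death: -40 means 40% of the cells present at the start died, and -100 means all died.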 Values without a mark were called inactive. The source made the active and inactive calls. How the source made its calls: active means growth percent below 10; inactive means the rest.

Common to all, as to test: NCI-60 one-dose screen, 48 h (100 = growth as untreated, 0 = no growth, -100 = all killed)
Common to all, as to details: 10 µM unless noted

Assay [1] concerns NCI-H23 lung.
For assay [2], the system named is NCI-H226 lung.
Assay [3] has as its system NCI-H322M lung.
The test system of assay [4] is HOP-62 NSCLC.
Assay [5] deals with NCI-H460 lung.
For assay [6], the system named is HOP-92 NSCLC.
For assay [7], the system named is NCI-H522 lung.
The test system of assay [8] is A549/ATCC NSCLC.
The test system of assay [9] is 786-0 renal.
Assay [10] has as its system COLO 205 colon.

On to `CCCCCn1cnc2c(=S)nc[nH]c21`, for which the growth in [1] was 102%; in assay [2], 110%; in assay [3], 121%; in assay [4], 110%; in [5], 98.5%; in assay [6], 101%. Also, the growth was 90% in assay [7], 118% in assay [8], 106% in assay [9] and 105% in [10].
As for `O=C1/C(=C/c2ccc(Cl)cc2Cl)CN(S(=O)(=O)c2ccccc2)C/C1=C\c1ccc(Cl)cc1Cl`, the growth in assay [1] was -37.6% (active); in assay [2], 58.3%; in [3] it was -0.804% (active); in assay [4] it was -2.25% (active); in assay [5], -24.1% (active); in assay [6], -3.29% (active). Besides, the growth was -34.1% (active) in assay [7], 3.06% (active) in assay [8], -81.2% (active) in assay [9] and -15.9% (active) in [10].
Turning to `CCOC(=O)C(Cc1cc(I)c(O)c(I)c1)NC(=O)c1ccccc1` (stereo not given), the growth was 102% in assay [1]; 93.1% in assay [2]; 101% in [3]; 78.8% in assay [4]; 104% in assay [5]; -14.2% (active) in assay [6]. Moreover, the growth was 87.5% in [7], 83.8% in assay [8], 97.6% in [9] and 108% in assay [10].
As for `Cc1csc2ccc(Cl)cc12`, the growth in assay [1] was 97.8%; in assay [2], 104%; in [3], 101%; in assay [4], 96.6%; in assay [5], 106%; in [6], 104%. In addition, the growth in [7] was 89%; in [8] it was 109%; in [9], 105%; in assay [10], 105%.
Consider `CNCc1cccc2c1OCCOCCOCCN(C)S(=O)(=O)c1ccc(cc1)-c1cnc(N)c(n1)C(=O)N2`, for which the growth is 52.6% in assay [1]; 45.6% in [2]; 25.5% in assay [3]; 79.8% in assay [4]; 10.5% in assay [5]; 127% in assay [6]. Also, the growth is 9.56% (active) in assay [7], 60.5% in assay [8], 9.16% (active) in assay [9] and 29.8% in assay [10].
With `N#Cc1ccc(NC(=O)Nc2ccc(Cc3ccc(NC(=O)Nc4ccc(C#N)cc4)cc3)cc2)cc1`, the growth is -4.62% (active) in assay [1]; 37.7% in [2]; 63.3% in [3]; 50.2% in assay [4]; 17.2% in [5]; 46.8% in assay [6]. Further, the growth in assay [7] is 28.2%; in assay [8], 41.3%; in assay [9], 49.3%; in assay [10] it was 29.5%.
For `Cc1ccc(/C=C2\Oc3cc(OCC(=O)c4ccc(Cl)cc4)ccc3C2=O)cc1`, the growth in assay [1] was 90.1%; in assay [2], 109%; in assay [3], 103%; in assay [4], 104%; in assay [5], 120%; in assay [6], 88.2%. Besides, the growth in [7] was 103%; in assay [8], 90.1%; in assay [9], 107%; in assay [10], 111%.
For the compound `Brc1cccc(-c2nc(-c3ccc4c(c3)OCCO4)co2)c1`, the growth is 71.3% [25 µM] in assay [1]; 78.2% [25 µM] in assay [2]; 90.7% [25 µM] in assay [3]; 57.9% [25 µM] in [4]; 25.2% [25 µM] in assay [5]; 80.4% [25 µM] in [6]. Also, the growth is 24.5% [25 µM] in assay [7], 56.3% [25 µM] in assay [8], 78% [25 µM] in assay [9] and 50.5% [25 µM] in assay [10].
For the compound `CC1CN(Cc2ccco2)C(=S)N(c2ccccc2)C1=O` (stereo not given), the growth is 108% in assay [1]; 97.3% in assay [2]; 99.4% in [3]; 88.1% in [4]; 98.5% in assay [5]; 92.7% in [6]. The growth in assay [7] is 92.9%; in assay [8], 110%; in [9], 103%; in assay [10] it was 128%.
For `CC(=O)N1CC(Nc2ccc(OC(F)(F)F)cc2)=CC1=O`, the growth in assay [1] was 56.8%; in assay [2], 67.5%; in assay [3], 43.3%; in [4], 30.2%; in assay [5], 20.6%; in assay [6], 50%. For the same compound, the growth was 29.3% in assay [7], 38.9% in assay [8], 53.6% in assay [9] and 4.8% (active) in [10].
Regarding `CC1=N/C(=C\c2cccc(Br)c2)C(=O)O1`, the growth in [1] was 106%; in assay [2], 106%; in [3], 106%; in [4], 92.8%; in assay [5], 106%; in assay [6], 107%. The growth in assay [7] was 87.7%; in assay [8], 89.3%; in assay [9], 102%; in assay [10], 106%.
With `COc1c(C2CC(=O)Nc3c2cnn3Cc2ccco2)cc2c(c1OC)OCO2` (stereo not given), the growth in assay [1] is 29.9%; in assay [2] it was 44.7%; in assay [3], 55.4%; in assay [4], 12.2%; in assay [5] it was 2.88% (active); in assay [6], 48.9%. Besides, the growth in assay [7] was -2.1% (active); in assay [8], 27.6%; in assay [9], 35.4%; in assay [10], -49.1% (active).
With `CCCCCCCCCCNC(=O)CCl`, the growth is 47.5% in assay [1]; 85.7% in assay [2]; 92.8% in assay [3]; 81.3% in assay [4]; 92.9% in [5]; 36.2% in assay [6]. Moreover, the growth in assay [7] is 50.4%; in assay [8], 93.6%; in [9], 82.3%; in assay [10], 116%.
Turning to `O=C(CCCCN1CCOCC1)Nc1ccc(Cn2nnc3c2C(=O)c2nnn(Cc4ccc(NC(=O)CCCCN5CCOCC5)cc4)c2C3=O)cc1`, the growth in [1] was -18% (active); in [2], -52.2% (active); in assay [3] it was -89.3% (active); in assay [4] it was -59.1% (active); in [5] it was -39.8% (active); in assay [6] it was -40.3% (active). Besides, the growth was -68.3% (active) in assay [7], -68.3% (active) in [8], -50.5% (active) in [9] and -78.8% (active) in [10].

These data come from PubChem BioAssay (NCI).
